Myeloid diff MLP – induction of myeloid progenitor differentiation, primary screen, cell-based, flow cytometry, MLPCN library; 360,000 compounds, 1% hits; ER-HoxA9 myeloid progenitors, lysozyme-GFP differentiation; calls only at 10 µM;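 active means normalized GFP-positive differentiation at or above the plate's own cutoff, the solvent-only control mean plus 3 SD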;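 further: cells exposed to compound for four days before flow analysis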
Rtt109 Vps75 – inhibitors of C. albicans Rtt109/Vps75 HAT, primary screen, biochemical, ThioGlo CoA-SH fluorescence, plate reader. Histone acetyltransferase RTT109 (Candida albicans (strain SC5314 / ATCC MYA-2876)), …. purified Rtt109/Vps75, 4 h. inhibition, % at 34.9 µM. 330,000 compounds, 0.16% hits. AID 540336, 2011;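 active means inhibition of at least 50% in every replicate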
Target sequence (Q5AAJ8 whole entry, looked up): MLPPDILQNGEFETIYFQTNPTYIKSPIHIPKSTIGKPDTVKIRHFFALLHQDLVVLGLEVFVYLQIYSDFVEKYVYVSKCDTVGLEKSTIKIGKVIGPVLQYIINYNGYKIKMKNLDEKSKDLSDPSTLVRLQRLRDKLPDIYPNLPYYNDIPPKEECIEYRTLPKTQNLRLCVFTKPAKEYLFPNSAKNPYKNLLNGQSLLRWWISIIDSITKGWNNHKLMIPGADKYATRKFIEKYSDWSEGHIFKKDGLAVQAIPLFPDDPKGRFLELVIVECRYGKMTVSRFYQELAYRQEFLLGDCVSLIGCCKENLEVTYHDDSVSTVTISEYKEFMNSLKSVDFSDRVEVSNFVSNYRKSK
H9c2 protect – cardioprotection against H2O2-induced cell death, primary screen, uHTS, H9c2 cells, ATPLite luminescence. protection from H2O2 cell death, % at 20 µM. 360,000 compounds, 0.63% hits. AID 588492, 2011. H9c2 cardiomyocytes, H2O2 injury protection, 2 h;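 active means compounds giving at least 50% protection of heart cells from peroxide-induced death in the single-dose screen, raw or plate-pattern-corrected value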
DAGLB inh – DAGLB lipase inhibitors, primary screen, biochemical, fluorescence, HTS; 340,000 compounds, 0.059% hits; inhibition, % at 5.17 µM; AID 504411, 2011; HEK293T DAGLB membrane lysate, EnzChek fluorogenic substrate; in the data active means inhibition above about 34%
ABHD5-PLIN5 inh – ABHD5-PLIN5 interaction inhibitors, primary screen, cell lysate, split luciferase complementation, luminescence. AID 602281, 2012. inhibition, % at 4 µM. Split G. princeps luciferase complementation, 4 h. 360,000 compounds, 0.78% hits. Perilipin-5 (Homo sapiens) + 1-acylglycerol-3-phosphate O-acyltransferase ABHD5 (Homo …;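 active means inhibition above the mean inhibition across every tested compound plus 3 SD, cut at about 22% in these data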
HGIII-sPLA2 inh – human group III sPLA2 inhibitors, primary screen, biochemical, QFRET, BODIPY PC-A2 liposome substrate | QFRET BODIPY PC-A2 liposome hydrolysis, fluorescence | inhibition, % at 12.2 µM | 370,000 compounds, 0.56% hits | Group 3 secretory phospholipase A2 (Homo sapiens), Q9NZ20;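 active means inhibition above mean plus 3 SD of compounds lying within the high and low control bounds, cut at about 19% in these data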
Myeloid diff – inducers of myeloid progenitor differentiation, confirmation, cell-based, GFP/Mac1 flow cytometry, cherry pick 01; shares compounds with Myeloid diff MLP; ER-HoxA9 myeloid progenitors, GFP/Mac1 double-positive flow; calls only; 2,300 compounds, 2% hits; AID 651706, 2012;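 active means share of green or green-and-red cells above 9 and 9% in run 1 or 4 and 3% in run 2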
GFP autofluor – counter-screen for myeloid differentiation promoters: compound fluorescence; AID 651707; 2,300 compounds, 7.4% hits; ER-HoxA9 myeloid progenitors, no estrogen, GFP autofluorescence flow cytometry; vehicle wells 0%, positive control 100%; shares compounds with Myeloid diff MLP; fluorescence response, % (test concentration not listed);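 active means over 5% cells positive for green fluorescent reporter, or over 2% positive for both it and APC stain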
Of the large screens only hits and unclear results are named; the others gave an inactive call (follow-up assays come after a bar, where shown). In the library only some 2.9% were active in any assay of this set; here they are far more common.

CCOc1ccc(NS(=O)(=O)c2cc3c4c(c2)CCN4C(=O)CC3)cc1	none
O=C(NCc1ccccc1)C1C(c2ccc3c(c2)OCO3)=Nc2ccccc2N1C(=O)c1ccco1 (stereo unspecified)	none (no result: Rtt109 Vps75, H9c2 protect, DAGLB inh) | Myeloid diff inactive | GFP autofluor inactive
CC(C)Cc1nc2oc3c(NCc4cccnc4)ncnc3c2c2c1CCC2	none
COc1ccc(N2CCN(C(=O)CSc3nnc(-c4cccnc4)n3-c3ccc(F)cc3)CC2)cc1	none
COc1ccc(-c2sc(Nc3ccccc3)n[n+]2-c2ccc(F)cc2)c(C)c1C	none | Myeloid diff inactive | GFP autofluor 4.2
CC[C@@]1(C(=O)OC)N[C@H](CN(C)C(=O)C2CCCCC2)[C@@H]2C(=O)N(C)C(=O)[C@@H]21	none | Myeloid diff inactive | GFP autofluor inactive
CCOC(=O)c1ccc(NC(=O)C(CC)(CC)C(=O)OCC)cc1	none | Myeloid diff inactive | GFP autofluor inactive
COc1ccccc1C(CCNCc1ccc(N(C)C)cc1)c1ccc(OC(C)C)cc1 (stereo unspecified)	none | Myeloid diff inactive | GFP autofluor inactive
O=C(c1cccs1)N1CCN(Cc2cn[nH]c2-c2ccc(F)cc2F)CC1	Myeloid diff MLP inconclusive
O=C(CCC(=O)N(CC(=O)NC1CCCCC1)c1ccc2c(c1)OCO2)Nc1ccccn1	none | Myeloid diff inactive | GFP autofluor inactive
O=C(O)CCc1ccc(-c2cccs2)n1Cc1ccco1	none
CCS(=O)(=O)c1nc(S(=O)(=O)c2ccc(Cl)cc2)c(N2CCC3(CC2)OCCO3)s1	none | Myeloid diff active | GFP autofluor inactive
CCc1ccc(-c2n[nH]c(=O)c3ccccc23)cc1	none
O=C(NCCN1CCc2ccccc2C1)C1CCN(S(=O)(=O)N2CCCCC2)CC1	none (no result: Rtt109 Vps75) | Myeloid diff inactive | GFP autofluor inactive
CN(C(=O)C(C)(C)C)[C@H]1C[C@H]2c3[nH]c4ccccc4c3CCN2C(=O)[C@H]1CO	none (no result: Rtt109 Vps75) | Myeloid diff inactive | GFP autofluor inactive
Cc1ccc(/C=N/Nc2nc3ccccc3s2)o1	none | Myeloid diff inactive | GFP autofluor inactive
CC/C(C)=N/Nc1ccc(S(=O)(=O)N2CCCC2)cc1[N+](=O)[O-]	Myeloid diff MLP active | Myeloid diff inactive | GFP autofluor inactive
S=C(c1cn(Cc2ccc(Br)cc2)c2ccccc12)N1CCOCC1	none | Myeloid diff inactive | GFP autofluor inactive
CCC(C)Nc1nc2c(c(=O)[nH]c(=O)n2C)n1CCC(C)C (stereo unspecified)	Myeloid diff MLP active | Myeloid diff inactive | GFP autofluor inactive
O=C(NCc1ccc2c(c1)OCO2)C1CCN(c2ncccn2)CC1	none | Myeloid diff inactive | GFP autofluor inactive
C[C@H](NC(=O)c1nc[nH]c1C(=O)OCc1ccccc1)c1ccccc1	none
CCOc1ccccc1CSc1nc2ccccc2[nH]1	none | Myeloid diff inactive | GFP autofluor inactive
COc1ccc2nc3ccccc3nc2c1NC(=O)c1ccc(Br)cc1	Myeloid diff MLP active | Myeloid diff inactive | GFP autofluor 5.4
CCCOc1ccc([C@@H]2C3CN(C(=O)OCC)CC=C3C(C#N)=C(N)C2(C#N)C#N)cc1OC (stereo partly specified)	Myeloid diff MLP active (no result: HGIII-sPLA2 inh) | Myeloid diff inactive | GFP autofluor inactive
COc1ccc(NC(C)(C)c2nnnn2-c2c(C)cccc2C)cc1	none | Myeloid diff inactive | GFP autofluor inactive
CCOc1ccccc1NC(=O)c1cc(S(=O)(=O)N2CCN(CC)CC2)ccc1Cl	none
CCc1cccc(CC)c1NC(=O)NC1CCCCC1	Myeloid diff MLP active | Myeloid diff inactive | GFP autofluor inactive
COc1ccccc1NC(=O)Nc1c(C)n(C)n(-c2ccccc2)c1=O	none | Myeloid diff inactive | GFP autofluor inactive
COC(=O)CCCCCN1C(=O)NC(c2ccccc2)C(C(=O)OCc2ccccc2)=C1C (stereo unspecified)	none | Myeloid diff inactive | GFP autofluor inactive
O=S(=O)(c1ccc(Br)cc1)N1CCN(c2cc(-c3ccccc3)nc3ncnn23)CC1	none (no result: HGIII-sPLA2 inh)
COc1ccc(C(=O)Nc2nnc(C(F)(F)F)s2)cc1	none
CC(=O)Nc1ccc(NC(=O)c2ccc(S(=O)(=O)N(C)c3ccccc3)cc2)cc1	none
COc1cccc(OC(C)c2ccnc3nc(/N=C/N(C)C)nn23)c1 (stereo unspecified)	none | Myeloid diff inactive | GFP autofluor inactive
Nc1nc2ccccc2cc1C(=O)NCCCCc1ccccc1	none (no result: Rtt109 Vps75, H9c2 protect, DAGLB inh, HGIII-sPLA2 inh) | Myeloid diff inactive | GFP autofluor inactive
Cn1c(=O)oc2cc(S(=O)(=O)N3CCCC(C(=O)NCc4cccs4)C3)ccc21 (stereo unspecified)	none | Myeloid diff inactive | GFP autofluor inactive
COc1ccc(-n2nnnc2C(c2ccnc3ccccc23)N2CCN(C/C=C/c3ccccc3)CC2)cc1 (stereo unspecified)	Myeloid diff MLP active (no result: Rtt109 Vps75, DAGLB inh) | Myeloid diff inactive | GFP autofluor inactive
COc1cccc(-c2nnc3n2N=C(c2cc(OC)ccc2OC)CS3)c1	Myeloid diff MLP active | Myeloid diff inactive | GFP autofluor 11
COc1ccc(CCn2c(=S)[nH]c3cc(C(=O)NCc4ccco4)ccc3c2=O)cc1OC	none (no result: HGIII-sPLA2 inh) | Myeloid diff inactive | GFP autofluor inactive
Cc1ccc2nc(N3CCN(S(=O)(=O)c4ccc5c(c4)OCCO5)CC3)c(C#N)cc2c1	none
O=c1c2ccccc2sn1-c1ccccc1F	none (no result: Rtt109 Vps75)
COc1ccc(CCNC(=O)Cn2nc(-c3ccccc3)ccc2=O)cc1	none (no result: Myeloid diff MLP, Rtt109 Vps75, H9c2 protect, DAGLB inh, ABHD5-PLIN5 inh)
CC(=O)C1=C(C)N(Cc2ccc(Cl)cc2)C(=S)NC1c1ccccc1 (stereo unspecified)	none (no result: Myeloid diff MLP, Rtt109 Vps75, H9c2 protect, DAGLB inh, ABHD5-PLIN5 inh)
CC(C)N1CCc2c(sc(NC(=O)c3nc4ccccc4s3)c2C(N)=O)C1	Myeloid diff MLP active | Myeloid diff inactive | GFP autofluor inactive
COc1ccccc1NC(=S)N(Cc1ccco1)Cc1cc2cc(C)cc(C)c2[nH]c1=O	none | Myeloid diff inactive | GFP autofluor inactive
CC(C)(C)C(=O)Nc1nc2c(s1)CN(Cc1ccccc1)CC2	none | Myeloid diff inactive | GFP autofluor inactive
O=C(COC(=O)CNC(=O)c1ccccc1Cl)Nc1cc(C(F)(F)F)ccc1Cl	none
Nc1[nH]c2cc(Cl)ccc2c1C(=O)N1CCOCC1	none (no result: Myeloid diff MLP, Rtt109 Vps75, H9c2 protect, DAGLB inh, ABHD5-PLIN5 inh)
O=C(Nc1cccc(-c2nnc(-c3ccco3)o2)c1)c1ccccc1	none (no result: DAGLB inh)
CCNC(=O)/C(C#N)=C/c1c(N(Cc2ccccc2)Cc2ccccc2)nc2ccccn2c1=O	Myeloid diff MLP active, H9c2 protect 73 | Myeloid diff inactive | GFP autofluor inactive
COc1ccccc1CNC(=O)C1CCCN(S(=O)(=O)c2ccc3c(c2)C(C)(C)C(=O)N3C)C1 (stereo unspecified)	none | Myeloid diff inactive | GFP autofluor inactive

Assay outcomes deposited in PubChem BioAssay by several laboratories.
